# Sfp PPTase inh – qHTS Assay for Inhibitors of Bacillus subtilis Sfp phosphopantetheinyl transferase (PPTase); 4'-phosphopantetheinyl transferase ffp (Bacillus subtilis), Q9F4F7; Biochemical Sfp PPTase activity, qHTS; Potency, µM, for inactives: largest response in the series, negative = inhibition, hits mostly inhibitors; 3.5% of 310,000 active; AID 1490, 2009;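 also: the enzyme is Sfp with the accession as filed and its product quenches rhodamine fluorescence; 0% = enzyme reaction without inhibitor and -100% = no enzyme wells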
#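 Reaction rates are the 30-min fluorescence difference (ex 525, em 598 nm) in wells containing 15 nM Sfp, 5 uM rhodamine-CoA and 12.5 uM BHQ-2-YbbR at pH 7.6 with 10 mM MgCl2.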
# JMJD2A Tudor inh – qHTS Assay for Inhibitors of JMJD2A-Tudor Domain; Lysine-specific demethylase 4A (Homo sapiens), O75164; Potency, µM (top dose mostly 114 µM), inactives show top-dose activity change, negative = inhibition, actives largely listed as inhibitors; AlphaScreen JMJD2A-Tudor / H3K4me3 peptide binding; 4.4% of 390,000 active; also: % is scaled to controls: 0 for no effect and ±100 for the full control effect; nearly all actives have a fitted effect of over 50% in size
# HP1b binding inh – HTS for Inhibitors of HP1-beta Chromodomain Interactions with Methylated Histone Tails; Chromobox protein homolog 1 (Homo sapiens), P83916; AlphaScreen HP1-beta / biotin-H3K9me3 peptide binding; Potency, µM (doses to about 114 µM), for the others: at the top dose activity change, negative = inhibition, usual class: inhibitors; 0.56% of 390,000 active; also: nearly all actives have a fitted effect of over 70% in size
#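 Compound inhibition of the preformed complex between 50 nM HP1-beta and 50 nM biotinylated H3K9me3 peptide was read by AlphaScreen. Buffer was PBS pH 7.4 with 0.01% Tween-20. Incubations ran 30 min at room temperature, with 10 ug/mL donor/acceptor beads.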
# G9a block – qHTS Assay for Inhibitors of Histone Lysine Methyltransferase G9a; G9a H3K9 monomethylation, AlphaScreen, 2 h; Histone-lysine N-methyltransferase EHMT2 (Homo sapiens), Q96KQ7; 8.8% of 350,000 active; Potency, µM (top dose mostly 102 µM), without a hit: at the top dose activity, negative = inhibition, usual class: inhibitors; also: % is scaled to controls: 0 for no effect and ±100 for the full control effect; nearly all actives have a fitted effect of over 75% in size
#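 Enzyme 20 nM + cpd, 15 min RT; add b-H3K9 pep 500 nM / SAM 20 uM; 2 h RT; anti-H3K9me1 Ab 0.5 ug/mL + SA donor / anti-rabbit acceptor beads 20 ug/mL each, 10 min; AlphaScreen read.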
# TDP1 inh – qHTS Assay for Inhibitors of Tyrosyl-DNA Phosphodiesterase (TDP1). AID 485290, 2010. Tyrosyl-DNA phosphodiesterase 1 (Homo sapiens), Q9NUW8. Potency, µM (titrated, usually from 130 µM), without a hit: at the highest dose activity change, negative = inhibition, hits mostly inhibitors. 0.28% of 350,000 active. recombinant TDP1, AlphaScreen DNA substrate cleavage; also: % is scaled to controls: 0 for no effect and ±100 for the full control effect; nearly all actives have a fitted effect of over 40% in size
#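 Steps: enzyme plus compound, 15 min RT; add biotin/phosphotyrosine-FITC oligonucleotide (15 nM final), react 5 min; add donor/acceptor beads (10 ug/ml final), 10 min; read AlphaScreen. Tdp1 at 1 nM final.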
# BAZ2B block – qHTS Assay for Inhibitors of BAZ2B; AID 504333, 2011; AlphaScreen BAZ2B-H3K14Ac peptide displacement; 4.4% of 360,000 active; Potency, µM (top dose mostly 114 µM), without a hit: top-dose activity change, negative = inhibition, actives largely listed as inhibitors; also: % is scaled to controls: 0 for no effect and ±100 for the full control effect; nearly all actives have a fitted effect of over 60% in size
#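 Complex of BAZ2B and biotin-H3K14Ac (50 nM apiece) forms over 30 min at RT, then faces library compounds up to 110 uM for another 30 min; AlphaScreen beads added, 20 min dark incubation, luminescence read.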
# * marks the source's active call; other numbers are inactive results; ? = inconclusive; / = not tested or not shown; ! = a repeat was not active; [ ] = remark or other dose. In the library only some 12% were active in any assay of this set; here they are far more common. Calls follow the shape of the dose curve; as a rule, active = well fitted curve in the direction sought with a large enough effect; inconclusive = small, poorly fitted or top-dose-only effect, or another doubt; inactive = no such curve, though single readings can be large; an effect the other way counts as inactive or inconclusive. Potency is read from the fitted curve at half-maximal effect.
SMILES,Sfp PPTase inh,JMJD2A Tudor inh,HP1b binding inh,G9a block,TDP1 inh,BAZ2B block
COc1ccc(N2CCCC2)c(NC(=O)c2ccc(Br)o2)c1,-11%,50µM*,?,8.9µM*,20%,?
Cc1ccccc1-c1cc(C(=O)Nc2sc(C(=O)OC(C)C)c(C)c2C#N)c2ccccc2n1,40µM*,56µM*,?,45µM*,12%,-1%
O=C1CCC[C@@H]2[C@@H](Cc3ccccc3)[C@H](N3CCN(c4ccccc4)CC3)C[C@@H]3CCN1[C@@H]32,/,45µM*,-21%,/,/,/
CN(C)c1ccc(O)c2c1CC1CC3C(N(C)C)C(=O)C(C(N)=O)=C(O)[C@@]3(O)C(=O)C1=C2O (stereo partly drawn),/,8.9µM*,3%,/,/,/
CCOC(=O)NC(=O)CSc1nc(-c2ccc(C)c(C)c2)cn1-c1ccccc1,-14%,?,?,7.9µM*,-5%,35µM*
Cc1cccc2cc(C3CC(c4cccs4)=NN3S(C)(=O)=O)c(Cl)nc12 (stereo not drawn),-11%,-19%,22%,/,0%,-4%
CCOc1ccc(/C=N/n2cnnc2)cc1,16%,-14%,6%,-31%[12.7 µM],2%,5%
Cc1[nH]c2ccccc2c1CC#N,4%,-12%,29%,-7%[59 µM],/,-10%
O=C(CCCC(=O)N(c1cccc(F)c1)C(C(=O)NC1CCCC1)c1ccc(O)cc1)Nc1ccccn1 (stereo not drawn),12%,79µM*,3%,-26%,8%,-16%
CCN(Cc1ccc(N(C)C)cc1)C(C)C(=O)Nc1ccc(S(=O)(=O)N2CCCC2)cc1 (stereo not drawn),/,32µM*,-27%,20%[12.7 µM],9%,40µM*
Cn1ccnc1SCC(=O)N1CCc2ccccc21,14%,-11%,37%,?,4%,-6%
CCCC[C@@H](C)/C=C(C)/C=C(\C)C(=O)NC1=C[C@@](O)(/C=C/C=C/C=C/C(=O)NC2=C(O)CCC2=O)[C@@H]2O[C@@H]2C1=O,?,/,/,/,-2%,/
Cc1ccccc1OCC(=O)NCC(c1ccc(Cl)cc1)N1CCOCC1 (stereo not drawn),/,-9%,46%,2%[59 µM],-8%,-10%
O=C(/C(=N/N=C/c1ccc(O)c(O)c1O)c1ccccc1)c1ccccc1,-96%,35µM*,?,1.1µM*,-1%,32µM*
CCOC(=O)c1c(C)[nH]c(C)c1S(=O)(=O)NC(C)Cc1ccco1 (stereo not drawn),-1%,-30%,-1%[57 µM],/,4%,?
Cn1c(SCc2ccc(Cl)cc2)nnc1C1CC1,-11%,1%,36%,32µM*,0%,-18%
CCCC1=NN(c2ccc([N+](=O)[O-])cc2)C(=O)/C1=C/N(C)C,79µM*,-16%,21%,0%[59 µM],-5%,7%
COc1ccc(S(=O)(=O)N(C(C)=O)c2ccc3oc(=O)sc3c2)cc1,10µM*,?,35%,7.1µM*,10%,-34%
O=C1C=C(c2ccoc2)N2CCC[C@H]2C1,/,-9%,20%,/,1%,/
S=c1[nH]nc(C2CCCCC2)n1/N=C/c1cccc(Cl)c1Cl,-3%,-36%,-14%,8.9µM*,/,-4%
O=C(NCc1ccco1)C(=O)c1c[nH]c2ccccc12,16%,-25%,35%,28%[12.7 µM],3%,?
Cc1cnc(C(=O)OCC(=O)c2c[nH]c3ccccc23)cn1,/,-11%,33%,-8%[12.7 µM],0%,9%
CCn1c(/C=C/c2cc[n+](C)cc2)nc2ccccc21,-1%,?,8%,35µM*,/,?
Cc1cc(=O)c(C(=O)O)cn1Nc1ccc(Cl)cc1,8%,-27%,40%,?,2%,-10%
O=C(NC1CC(=O)N(c2ccc(Cl)cc2)C1)C1CCCCC1 (stereo not drawn),/,-8%,-8%,?,3%,0%
SMILES,Sfp PPTase inh,JMJD2A Tudor inh,HP1b binding inh,G9a block,TDP1 inh,BAZ2B block
COc1cccc(CNC(=O)c2sc3nc[nH]c(=O)c3c2C)c1,/,1%,10%[57 µM],16%[59 µM],3%,5%
CC1CC(C)CN(C(=O)CSc2nnc(-c3ccc(F)cc3)o2)C1 (stereo not drawn),-27%,-6%,21%,71µM*,-2%,-6%
Cc1ccc2c(c1)-c1c(cnn1CC(=O)N1CCN(c3ccccc3F)CC1)CO2,/,3%,28%,11%[59 µM],-1%,0%
O=C1NC(=O)/C(=C\c2ccc(N3CCOCC3)o2)N1,18µM*,-7%,15%,25µM*,0%,7%
Cc1ccc(CNC(=O)c2ccc3c(c2)CCN3S(=O)(=O)c2ccccc2)cc1,/,-18%,13%,5.6µM*,7%,-2%
CCN(CCC(=O)O)c1ccccc1,-20%,?,11%,?,1%,?
Cc1c(NC(=O)c2cccnc2C(=O)O)cccc1C(=O)O,?,2.5µM*,?,8.9µM*,-3%,35µM*
N#Cc1c(-c2ccccc2)nc2n1CCS2,13%,-24%,19%,7%,4%,-8%
O=S(=O)(c1cccc(-c2nnco2)c1)N1CCOCC1,6%,-2%,25%,15%,-3%,6%
COc1cccc2c1Oc1ncccc1N(C(=O)CCC(=O)NCc1ccc(C)cc1)C2,14%,9%,21%,5.6µM*!,4%,-6%
COc1ccc(/C=C2\SC(=S)N(C(C(=O)O)c3ccccc3)C2=O)c(OC)c1 (stereo not drawn),71µM*,-33%,7%,50µM*,6%,?
Cc1[nH][nH]c(=O)c1C(c1ccc(-c2ccc(Cl)c(Cl)c2)o1)c1c(C)[nH][nH]c1=O,56µM*,?,-35%,11µM*,13%,?
Cc1ccc(C2CC(C(F)F)n3ncc(C(=O)Nc4cnn(Cc5ccccc5C)c4)c3N2)cc1 (stereo not drawn),11%,-23%,1%,45µM*,7%,8%
COc1ccc(-c2csc(NC3CCCCC3)n2)c(OC)c1,-27%,?,?,45µM*,-7%[0.0935 µM],-35%
O=C(Cn1nc(-c2ccco2)ccc1=O)Nc1ccc(Br)cc1,50µM*,-27%,?,25µM*,2%,?
Clc1ccc(-c2nnc3sc(-c4ccc(Br)o4)nn23)c(Cl)c1,12%,-9%,35%,10%[2.33 µM],5%,-21%
COc1cc(NC(=O)O[C@@H]2C(=O)c3cc(Br)ccc3O[C@H]2c2ccc3c(c2)OCO3)cc(OC)c1OC,0%,/,/,/,5%,/
COc1ccc(O)c(/C=N/N2CCCCC2)c1,8%,50µM*,4%,50µM*,/,50µM*

# Compound activity from PubChem.
